Reference: PubChem BioAssay (EPA / NIEHS)
Results filed as inconclusive are left out. Active and inactive are the calls of the source. Rule for the calls: active = hit-call score of the fitted dose curve at least 0.9, where 1 is the maximum; inconclusive = response in the unintended direction; inactive = score below 0.9.

These molecules were tested against Oxysterols receptor LXR-alpha (Homo sapiens) (UniProt Q13133) (assay: ATG_LXRa_TRANS: Attagene TRANS-FACTORIAL HepG2 Assay for human Liver X Receptor alpha (LXRa) (AID 2282980)). Settings: HepG2 Attagene TRANS reporter, LXRa transactivation.
Chain of Oxysterols receptor LXR-alpha (Homo sapiens) (Q13133 whole entry, looked up): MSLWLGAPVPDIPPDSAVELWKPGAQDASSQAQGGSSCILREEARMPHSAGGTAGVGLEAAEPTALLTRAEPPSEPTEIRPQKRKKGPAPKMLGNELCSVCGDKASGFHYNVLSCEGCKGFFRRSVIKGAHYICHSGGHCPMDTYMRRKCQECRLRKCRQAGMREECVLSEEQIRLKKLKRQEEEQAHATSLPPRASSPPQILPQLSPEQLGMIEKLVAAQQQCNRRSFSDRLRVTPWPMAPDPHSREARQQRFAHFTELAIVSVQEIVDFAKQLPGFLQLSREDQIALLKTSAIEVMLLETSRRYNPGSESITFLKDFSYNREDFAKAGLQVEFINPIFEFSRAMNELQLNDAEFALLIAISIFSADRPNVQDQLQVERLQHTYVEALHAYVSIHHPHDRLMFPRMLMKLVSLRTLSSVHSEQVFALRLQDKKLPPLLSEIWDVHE
Protocol: ATG_TRANS is a cell-based, multiplexed-readout assay that uses HepG2, a human liver cell line, with measurements taken at 24 hours after chemical dosing in a 24-well plate.ATG_LXRa_TRANS is one of 30 assay component(s) measured or calculated from the ATG_TRANS assay. It is designed to make measurements of mRNA induction, a form of inducible reporter, as detected with fluorescence intensity signals by Reverse transcription polymerase chain reaction (RT-PCR) and Capillary electrophoresis technology.Data from the assay component ATG_LXRa_TRANS was analyzed into 1 assay endpoint. This assay endpoint, ATG_LXRa_TRANS, was analyzed in the positive analysis fitting direction relative to DMSO as the negative control and baseline of activity. Using a type of inducible reporter, measures of mRNA for gain-of-signal activity can be used to understand the reporter gene at the transcription factor-level as they relate to the gene NR1H3. Furthermore, this assay endpoint can be referred to as a primary readout, because this assay has produced multiple assay endpoints where this one serves a reporter gene function. To generalize the intended target to other relatable targets, this assay endpoint is annotated to the nuclear receptor intended target family, where the subfamily is non-steroidal.
Human liver HepG2 cells are transiently transfected with multiple reporter transcription units (MRTUs) in 6-well plates using FuGene 6 reagent (Roche; 3 ml FuGene/1 mg DNA). The MRTU constructs are regulated by a cis-regulating element (promoter). […] A major difference between the CIS and TRANS system is that in CIS activities of endogenous TFs are measured, whereas the TRANS assay evaluates changes in activities of exogenous, chimeric NR-Gal4 proteins. […] At the end of 24 hour incubation, total RNA was isolated using TriZol reagent (Invitrogen). The isolated RNA is then reverse-transcribed using oligo(dT) primer and Mo-MLV reverse transcriptase (Invitrogen) with DNAse I (Ambion) treatment for 30 min. The one-tenth of the produced cDNA was amplified by PCR using Taq DNA polymerase (Invitrogen) and two reporter sequence-specific primers. The PCR products were fluorescently labeled by primer extension with 6-arboxyfluorescein (6-FAM) 5'-labeled reporter sequence-specific primer (2 min at 95 C, 20 s at 68 C and 10 min at 72 C) and these products were digested with 5U of HpaI (New England Biolabs) for 2h at 37 C. The fragments were purified using Qiaquick PCR columns (Qiagen), analyzed on an ABI 3130xL genetic analyzer (Applied Biosystems) with peak positions identified by using a set of X-rhodamine (ROX)-labeled MapMarker1000 molecular weight standards (BioVentures). The raw capillary electrophoresis data was processed using Attagraph software (Attagene).
`CN1[C@@H]2CC(OC(=O)[C@H](CO)c3ccccc3)C[C@H]1[C@@H]1O[C@@H]12` (stereo not given in full) was tested, and the outcome was “inactive”.
For `CC(C)(COC(=O)c1ccccc1)COC(=O)c1ccccc1`, the outcome was “inactive”.
With `CCN(CC)CCOC(=O)c1ccc(N)cc1` the outcome was “inactive”.
`CC(C)C(C)(C)C(C)(C)C(C)(C)S` was tested, and the outcome was “inactive”.
In the case of `C[C@H]1C[C@@H]2[C@H]([C@@H](O)C[C@@]3(C)[C@H]2CC[C@]3(O)C(=O)CO)[C@@]2(C)C=CC(=O)C=C12`, the outcome is reported as “inactive”.
For `Clc1ccc2c(c1)C(N1CCNCC1)=Nc1ccccc1O2`, the AC50 was 44.4 µM (active).
`NCCOCCO` was tested, and the outcome was “inactive”.
With `O=C(OCc1ccccc1)C(=O)OCc1ccccc1` the outcome was “inactive”.
`OCCCCCO` was tested, and the outcome was “inactive”.
In the case of `CCCCCCCCCCCCCCCCCC(=O)OCC(CC)CCCC` (stereo not given), the outcome is reported as “inactive”.
`Clc1nc(C(Cl)(Cl)Cl)c(Cl)c(Cl)c1Cl` was tested, and the outcome was “inactive”.
`COCCCOc1ccnc(CS(=O)c2nc3ccccc3[nH]2)c1C` (stereo not given) was tested, and the AC50 was 23.2 µM (active).
`c1ccc2[nH]ccc2c1` was tested, and the outcome was “inactive”.
In the case of `CCOC(=O)c1ccccc1OC`, the outcome is reported as “inactive”.
In the case of `Nc1nc2ccc([N+](=O)[O-])cc2s1`, the outcome is reported as “inactive”.
For `CCCCCOC(=O)CCC`, the outcome was “inactive”.
With `COc1cc(C)cc(O)c1` the outcome was “inactive”.
In the case of `COC(=O)Cc1cccc2ccccc12`, the outcome is reported as “inactive”.
In the case of `CC(O)C(C)O` (stereo not given), the outcome is reported as “inactive”.
In the case of `CCCc1ccccc1O`, the outcome is reported as “inactive”.
For `C=CC[N+](C)(C)CC=C`, the outcome was “inactive”.
With `Nc1cc(N)cc(C(=O)O)c1` the outcome was “inactive”.
`CC(C)=CCC[C@H](C)CC=O` was tested, and the outcome was “inactive”.
For `CCCCCCCCCC=O`, the outcome was “inactive”.
In the case of `C/C=C(\C)C(=O)OCc1ccccc1`, the outcome is reported as “inactive”.
With `O=C(O)c1ccc(C(=O)O)cc1` the outcome was “inactive”.
In the case of `C=C(C)C1CCC(C)CC1O` (stereo not given), the outcome is reported as “inactive”.
For `CC(C)=CCC/C(C)=C/COC=O`, the outcome was “inactive”.
`Cc1ccccc1C=O` was tested, and the outcome was “inactive”.
In the case of `O=C[C@@H](O)[C@H](O)[C@H](O)CO`, the outcome is reported as “inactive”.
For `CC(=O)O[C@]1(C(C)=O)CC[C@H]2[C@@H]3C[C@H](C)C4=CC(=O)CC[C@]4(C)[C@H]3CC[C@@]21C`, the outcome was “inactive”.
For `O=C1c2ccccc2C(=O)N1SC1CCCCC1`, the outcome was “inactive”.
For `CCCCCCCCCCCCSC`, the outcome was “inactive”.
In the case of `Clc1ccc(Cl)c(Cl)c1Cl`, the outcome is reported as “inactive”.
In the case of `CC1CCC(C(C)CS)CC1S` (stereo not given), the outcome is reported as “inactive”.
With `CC(CCO)CCCC(C)(C)O` (stereo not given) the outcome was “inactive”.
In the case of `CC(=O)OCCOC(C)=O`, the outcome is reported as “inactive”.
In the case of `CC(C)C1CCC(O)CC1` (stereo not given), the outcome is reported as “inactive”.
For `CCCCC[Si](OCC)(OCC)OCC`, the outcome was “inactive”.
With `CC(C)(C)c1n[nH]c(=S)n(N)c1=O` the outcome was “inactive”.
